# According to PubChem BioAssay (Tox21):
# Results filed as inconclusive are left out. The source made the active and inactive calls. Calls follow the shape of the full dose curve.
# Biological target: Beta-2 adrenergic receptor (Homo sapiens) (UniProt P07550)
# Assay: Adrenergic beta2 receptor (ADRB2) small molecule agonists, cell-based qHTS assay (AID 1963593)
# Settings: CHO-ADRB2 cells, cAMP HTRF, 30 min; series mostly up to 42.5 µM; activation: at the top concentration
# Excerpt: National Center for Advancing Translational Sciences [NCATS]
# Division of Preclinical Innovation [DPI]
# U.S. Environmental Protection Agency [EPA]
# National Institutes of Environmental Health Sciences [NIEHS]
# National Toxicology Program [NTP]
# U.S. Food and Drug Administration [FDA]
# Beta adrenergic receptors (Beta-ARs) belong to the G-protein coupled receptor (GPCR) superfamily, includes three subtypes - beta1, beta2, and beta3. Beta1-AR is the predominant receptor subtype expressed in the heart, and beta2-AR is expressed in the kidney, lung, blood vessel and in the heart, and beta3 is found in the adipocytes. Beta1 and 2 ARs couple to Gs protein and elevate cyclic adenosine mono phosphate (cAMP), which activates protein kinase A and leads to the downstream signaling responsible for the physiological actions. Beta-AR agonists or antagonists are the most prescribed therapeutic agents for heart failure and asthma, and these were one of the first target receptors for the rational drug design. Tox21 10K compound library was screened using the cAMP-Gs dynamic assay (Cisbio Bioassays, Shelton, CT) to identify agonists/antagonists of the Gs-coupled human adrenergic, beta2 receptor (ADRB2) in the CHO-ADRB2 cell line (Codex BioSolutions, Inc. Gaithersburg, MD), which stably over-expresses ADRB2. The principle of cAMP-Gs dynamic assay is based on HTRF technology, which facilitates the fluorescence resonance energy transfer (FRET) between donor Europium cryptate and acceptor d2-labeled cAMP. The cAMP generated within cells competes with the red acceptor, d2-labled cAMP, for binding to the monoclonal anti-cAMP-cryptate (Europium donor). An increase in intracellular cAMP leads to the disruption of FRET signal, and the signal is inversely proportional to the cAMP concentration. Isoproterenol HCl (Sigma-Aldrich, St. Louis, MO) was used as a positive control in the screening.
# Tox21 Assay Protocol Summary:
# CHO-ADRB2 cells were dispensed at 1,000/well in 4uL assay medium into white/solid 1536-well plates (Greiner Bio-One North America Inc., Monroe, NC) using a Multidrop Combi dispenser (ThermoFisher Scientific, Waltham, MA). The assay plates were incubated at 37C and 5% CO2 for an overnight (18-20hr). Then positive control and test compounds dissolved in DMSO were transferred to the assay plates at 23nL using a Pintool station (Wako, San Diego, CA). Following the compound and positive control transfer, 1uL stimulation mix containing 100uM IBMX and 25uM Ro-20-1724 was added to each well of the assay plates using BioRAPTR Flying Reagent Dispenser (FRD, Beckman Coulter, Brea, CA). The assay plates were incubated at room temperature for 0.5hr. Then 2.5ul each d2-labled cAMP and anti-cAMP-cryptate solutions were added separately to each well of the assay plates using an FRD and the assay plates were incubated at room temperature for 1hr.
# % is scaled to controls: 0 for no effect and ±100 for the full control effect.
# Chain of Beta-2 adrenergic receptor (Homo sapiens) (P07550 whole entry, looked up): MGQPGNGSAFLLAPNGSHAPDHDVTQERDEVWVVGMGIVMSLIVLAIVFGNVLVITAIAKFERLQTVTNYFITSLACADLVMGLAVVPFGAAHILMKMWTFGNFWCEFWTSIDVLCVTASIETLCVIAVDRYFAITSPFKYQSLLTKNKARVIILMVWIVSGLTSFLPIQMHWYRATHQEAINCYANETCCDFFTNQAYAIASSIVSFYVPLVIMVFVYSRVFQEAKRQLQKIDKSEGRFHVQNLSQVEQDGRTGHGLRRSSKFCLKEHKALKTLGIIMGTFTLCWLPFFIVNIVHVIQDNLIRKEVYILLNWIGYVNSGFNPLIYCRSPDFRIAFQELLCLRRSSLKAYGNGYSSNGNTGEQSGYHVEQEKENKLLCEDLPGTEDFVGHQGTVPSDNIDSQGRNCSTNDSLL
row,Structure (SMILES),activation
1,Cc1nc2ccccc2n1Cc1ccc(Cl)cc1,4.8% (inactive)
2,CN1[C@@H]2CC[C@H]1CC(OC(=O)C(O)c1ccccc1)C2 (stereo not given in full),-1.26% (inactive)
3,O=C1CCCCCCCCCCCCCC1,-26% [at 92.4 µM] (inactive)
4,CCCCCCCCCC[N+](C)(C)[O-],-5.22% [at 92.4 µM] (inactive)
5,C=C1C(CCl)(CCl)C2(Cl)C(Cl)C(Cl)C1(Cl)C2(Cl)Cl (stereo not given),25.4% [at 92.4 µM] (inactive)
6,COc1cc2c3cc1Oc1cc(ccc1O)C[C@@H]1c4c(cc(OC)c(O)c4Oc4ccc(cc4)C[C@@H]3N(C)CC2)CC[N+]1(C)C,-34.4% (inactive)
7,COc1cc(C(=O)NS(=O)(=O)c2ccccc2C)ccc1Cc1cn(C)c2ccc(NC(=O)OC3CCCC3)cc12,3.75% (inactive)
8,CCCCCCC(O)CCCCCCCCCCC(=O)OC (stereo not given),4.15% [at 92.4 µM] (inactive)
9,CC(=O)C(C)=O,10.9% [at 92.4 µM] (inactive)
10,CCCCCCCCCCCc1ccccc1,-21.7% [at 92.4 µM] (inactive)
11,CN(C)CCN1C(=O)c2ccccc2N(C)c2ccccc21,1.93% (inactive)
12,CCCCCCCCCCCCS(=O)(=O)Cl,-24.4% [at 19 µM] (inactive)
13,CCOC(CN1CCN(CC(C)C(=O)c2ccccc2)CC1)c1ccccc1 (stereo not given),0.292% [at 19 µM] (inactive)
14,CCN(CC)CCOC(=O)C1(c2ccccc2)CCCC1,24.8% (inactive)
15,CN1CCN(N)CC1,12.4% (inactive)
16,O=S(=O)(O)c1ccc(Cl)cc1,-0.265% [at 92.4 µM] (inactive)
17,C=C(C)C(=O)OCC1CCCO1 (stereo not given),18.9% [at 92.4 µM] (inactive)
18,O=C1OC(=O)C2C3C=CC(C3)C12 (stereo not given),0.646% [at 92.4 µM] (inactive)
19,Cc1ccc2c(c1)C(=O)c1ccccc1C2=O,19.6% [at 92.4 µM] (inactive)
20,COc1ccccc1Oc1c(NS(=O)(=O)c2ccc(C(C)(C)C)cc2)nc(-c2ncccn2)nc1OCCO,-34.7% (inactive)

row,Structure (SMILES),activation
1,CCN(CC)CCNC(=O)c1cc(S(C)(=O)=O)ccc1OC,0.456% (inactive)
2,C[N+]12CCC(CC1)C(OC(=O)C(O)(c1ccccc1)c1ccccc1)C2 (stereo not given),9.65% (inactive)
3,CC(C)CCCCCCOC(=O)CCCCC(=O)OCCCCCCC(C)C,-13.7% [at 92.4 µM] (inactive)
4,CC(C)Oc1ccccc1O,7.94% [at 92.4 µM] (inactive)
5,Cc1ccccc1CCO,3.13% [at 92.4 µM] (inactive)
6,O=c1[nH]cnc2ccccc12,11.1% [at 92.4 µM] (inactive)
7,NC(=O)Nc1ccc(Cl)c(Cl)c1,-23.7% [at 92.4 µM] (inactive)
8,CO/N=C(\C(=O)N[C@@H]1C(=O)N2C(C(=O)O)=C(CSc3nc(=O)c(O)nn3C)CS[C@H]12)c1csc(N)n1,6.98% (inactive)
9,C=CCOC(=O)/C=C\C(=O)OCC=C,5.3% [at 92.4 µM] (inactive)
10,Nc1ccc(S(=O)(=O)Nc2ccnn2-c2ccccc2)cc1,17.1% [at 19 µM] (inactive)
11,CN1CN(C)CN(C)C1,1.43% [at 92.4 µM] (inactive)
12,Nc1cc(C(F)(F)F)ccc1S,13.7% (inactive)
13,COCC(=O)Nc1c(I)c(C(=O)NCC(O)CO)c(I)c(C(=O)N(C)CC(O)CO)c1I (stereo not given),-6.07% (inactive)
14,Cc1cccc(C)c1OCC(C)N (stereo not given),15.3% (inactive)
15,CCC(=O)O[C@]1(C(=O)CCl)[C@@H](C)C[C@H]2[C@@H]3CCC4=CC(=O)C=C[C@]4(C)[C@@]3(F)[C@@H](O)C[C@@]21C,-3.02% (inactive)
16,C=CC(=O)OCC[N+](C)(C)C,3.6% [at 92.4 µM] (inactive)
17,CO[Si](CCCS)(OC)OC,-22.8% [at 92.4 µM] (inactive)
18,CCCCCCCC/C=C\CCCCCCCC(=O)OC,6.92% [at 92.4 µM] (inactive)
19,O=C(O)C1CCC1,-0.0049% (inactive)
20,CCOC(=O)c1ccccc1O,4.64% (inactive)
